# PubChem BioAssay AID686978 (National Center for Advancing Translational Sciences (NCATS), 2013)
# The whole screen tested about 420,000 compounds, of which about 64,000 (15%) were called active. About 27% were inconclusive and are not listed. These entries were drawn from the full list. Unmarked numbers belong to inactive results. Calls come from the whole dose curve; as a rule, active = well fitted inhibition curve with a large enough effect; inconclusive = small, poorly fitted or top-dose-only effect; inactive = flat fitted curve, though single readings scatter.
# Test: qHTS for Inhibitors of human tyrosyl-DNA phosphodiesterase 1 (TDP1): qHTS in cells in absence of CPT; note: nearly all actives have a fitted effect of over 55% in size
# Details: DT40 Tdp1-/- hTDP1 cells, no CPT, ATP luminescence, 48 h; activity change, negative = growth inhibition: at 46.2 µM (top of the series)
# Outline: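 Cells were dispensed at 400 per well, compounds added by pin tool, plates incubated ≥48 hr at 37 °C, then CellTiter-Glo added for 30 min at room temperature before luminescence reading. Line: DT40 Tdp1-/- complemented with hTDP1; camptothecin omitted.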
# % is set by controls: 0 for no effect and ±100 for the full control effect; potency is the fitted concentration of half-maximal effect.
SMILES,"activity change, negative = growth inhibition [%]",Potency
CCc1nc2ccc(C(=O)Nc3cccc(OC)c3)cn2c1N(CCC(C)C)CCN(C)C,-99.5,
C/C(=N/NC(=O)CN1CCN(S(=O)(=O)c2ccc(Br)cc2)CC1)c1ccncc1,-17.6,
Oc1[nH]c2ccccc2c1N=Nc1c(F)c(F)c(F)c(F)c1F,,13 µM (active)
CSCCC(NC(=O)c1cc([N+](=O)[O-])cc([N+](=O)[O-])c1)c1nc2ccccc2[nH]1 (configuration not stated),,16.4 µM (active)
CCCCc1nc(SCC(=O)Nc2nnc(C(C)C)s2)n[nH]1,-3.34,
O=C(COC(=O)Cc1ccc(Br)cc1)Nc1c(F)c(F)c(F)c(F)c1F,14.3,
COCCNC(=O)CN(C(=O)CCC(=O)Nc1cc(C)on1)c1ccc(C)cc1C,-22.6,
COc1ccc2c(Cl)c(-c3nnco3)sc2c1,-8.82,
CCSC1=NCCN1C(=O)c1ccc(S(=O)(=O)N(CC)CC)cc1,1.3,
O=C(Nc1nsc(-c2ccccc2)n1)c1ccncc1,-26.7,
Cc1ccc(NC(=O)/C(=C\c2ccccc2)NC(=O)c2ccco2)cc1,8.92,
CN1CCCCCC1C(=O)NCCN1Cc2ccccc2OC(c2ccsc2)C1 (configuration not stated),-4.19,
CCOC(=O)c1c(NC(=O)c2ccc(Br)o2)sc2c1CCCC2,-27.4,
CC1CC(C)CN(CCCNC(=O)Cn2ncc3c([nH]c4ccccc43)c2=O)C1 (configuration not stated),-5.59,
COc1ccc(C(=O)C2CCCN(C(=O)c3ccc(OC)o3)C2)c(C)c1 (configuration not stated),,16.4 µM (active)
CCN(CC(=O)NC1CCS(=O)(=O)C1)S(=O)(=O)c1ccccc1 (configuration not stated),5.32,
O=S(=O)(c1ccccc1)N1CCC2(CC1)CN(Cc1nccs1)C2,-16.2,
O=C(Nn1c(-c2ccc(Cl)cc2)nc2ccccc2c1=O)c1cccnc1Cl,2.46,
O=S(=O)(c1cccs1)N1CCN(Cc2ccccc2)CC1,-5.85,
CC1CCN(C(=O)C2CCN(S(=O)(=O)N3CCC4(CC3)OCCO4)CC2)CC1,-11.6,
O=C(c1cc(-c2ccc(O)cc2)on1)N1CCCc2ccccc21,-27.9,
COc1ccc(-c2oc3ncnc(NCCCO)c3c2-c2ccc(OC)cc2)cc1,,16.4 µM (active)
CCOc1cc(CO)ccc1OCC(=O)N1CCCCC1,3.17,
O=C(/C=N/O)Nc1ccccc1,-4.33,
COc1ccc(Cc2nnc(SCC(=O)c3cccc([N+](=O)[O-])c3)n2C)cc1,-20.5,
C/C(=N\NC(=S)NCc1ccccc1)C1CCCCC1,,6.51 µM (active)

SMILES,"activity change, negative = growth inhibition [%]",Potency
O=C(CSc1nc(-c2ccco2)cc(C(F)(F)F)n1)NCc1cccs1,-24.4,
CN(Cc1ccccc1)CC(O)COc1ccc(CNCc2cc3ccccc3s2)cc1 (configuration not stated),,29.1 µM (active)
COc1cc2c(cc1OC)CN(C(=O)c1ccc(S(=O)(=O)N3CCCCCC3)cc1)CC2,,14.6 µM (active)
O=C(NCCc1ccccc1)c1cnc2sc(N3CCCC3)nn2c1=O,,20.6 µM (active)
CC(OC(=O)CNS(=O)(=O)/C=C/c1ccccc1)C(=O)Nc1ccc(S(=O)(=O)N2CCCC2)cc1 (configuration not stated),-12.5,
CCN(CC)CCOCCOc1ccc(Cl)c2ccccc12,,16.4 µM (active)
COc1ccccc1C(=O)NCCC(=O)N(C)Cc1cccnc1,10,
CCOc1ccc(CN(Cc2ccco2)S(=O)(=O)c2ccc(-n3cnnn3)c(OC)c2)cc1,,16.4 µM (active)
O=C(O)c1ccc(-n2nc(-c3ccccc3)c3ccccc3c2=O)cc1,-23.9,
Cc1cccc(-n2ncc(C#N)c2-n2cccc2)c1,-15.3,
CN(C)c1cc(N)c2ccccc2n1 (tested in a mixture with another compound),-26.8,
COCc1[nH][nH]c(=O)c1C=Nc1ccc(F)cc1F,0.924,
COc1cccc(-c2cnc(C(O)c3ccccc3OC)[nH]2)c1 (configuration not stated),-18.7,
Cn1cncc1COC(=O)c1ccc(Cl)cc1,-6.89,
Cc1cc2c(cc1C)NC(c1ccccn1)C1=C(CC(C)(C)CC1=O)N2 (configuration not stated),0.609,
Cc1cc2c(cc3c(SCc4nc(-c5ccccc5)oc4C)nnc(C)n32)o1,,16.4 µM (active)
O=C(O)c1ccc([N+](=O)[O-])cc1Sc1ccsc1,-9.07,
O=S(=O)(NCCc1ccccn1)c1cc(Cl)cc(Cl)c1O,12.2,
Cc1ccc(C(c2sc3nc(C)nn3c2O)N2CCN(c3ccc(F)cc3)CC2)cc1 (configuration not stated),-20.8,
CN(C)CCCn1c(SCCN2C(=O)c3ccccc3C2=O)nc2ccccc2c1=O,-3.72,
CC(NC(=O)C(=O)N/N=C/c1ccc(Cl)cc1)c1ccccc1 (configuration not stated),-10.3,
C=CCNC(=O)c1cc2nc(C3CC3)cc(C(F)F)n2n1,16.9,
CC1=C(C(=O)N(C)C)CC(CC(=O)NCCc2ccccn2)C(=O)N1CCC1=CCCCC1 (configuration not stated),-10.7,
COc1ccc2ncc3c(-c4ccc(C)c(C)c4)nn(CC(=O)NC4CCCC4)c3c2c1,,6.51 µM (active)
CC(=O)CC(CC(=O)NC1CCCCC1)c1ccccc1 (configuration not stated),-5.74,
CCOC(=O)c1c(NC(C)=O)c2c3c(sc2n1Cc1c(C)cc(C)cc1C)CCCC3,,13 µM (active)
